# Experimental data reported in PMC7862700, “An all-to-all approach to the identification of sequence-specific readers for epigenetic DNA modifications on cytosine”.
# Tests used:
# Experiment in all cases: DAPPL (digital affinity profiling via proximity ligation, sequencing); 10 mM Tris-HCl pH 7.5, 50 mM NaCl, 1 mM DTT, 4% glycerol, room temperature, 30 min; GST-TFs on glutathione beads, 16-mer random dsDNA library, 0.1% formaldehyde crosslink after washing; high values mean tight binding
# Conditions in all cases: protein: recombinant; tags: N-terminal GST; dsDNA, one strand shown
# ETV2 = target: T1, ETV2 (Homo sapiens, UniProt O00321 1-342)
# T1 sequence: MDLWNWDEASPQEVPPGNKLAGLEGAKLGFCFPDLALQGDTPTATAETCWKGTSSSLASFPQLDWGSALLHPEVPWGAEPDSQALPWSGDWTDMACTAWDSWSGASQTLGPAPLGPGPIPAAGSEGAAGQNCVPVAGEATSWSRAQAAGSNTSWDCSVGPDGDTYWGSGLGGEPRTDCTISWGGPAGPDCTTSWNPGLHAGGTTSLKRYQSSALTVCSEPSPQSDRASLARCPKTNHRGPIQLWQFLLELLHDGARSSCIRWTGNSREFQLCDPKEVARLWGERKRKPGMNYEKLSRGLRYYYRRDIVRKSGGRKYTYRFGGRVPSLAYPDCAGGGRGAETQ
# Summary of the method: (§1)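 Binding signal is each hexamer's read frequency for a factor divided by its frequency in the tag-only sample. The factors were GST-fused human transcription factors from yeast, captured on glutathione beads, DNA-barcoded and pooled with that sample. Pools were incubated with 200 nmole of a random double-stranded 16-mer DNA library in Tris/NaCl/DTT/glycerol buffer at room temperature for 30 min, then washed, crosslinked with 0.1% formaldehyde, proximity-ligated with BsaI/T4 ligase (1 h, 37 °C), PCR-amplified and sequenced on an Illumina NextSeq500.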
# ELF3 = target: T2, ELF3 (Homo sapiens, UniProt P78545 1-371)
# T2 sequence: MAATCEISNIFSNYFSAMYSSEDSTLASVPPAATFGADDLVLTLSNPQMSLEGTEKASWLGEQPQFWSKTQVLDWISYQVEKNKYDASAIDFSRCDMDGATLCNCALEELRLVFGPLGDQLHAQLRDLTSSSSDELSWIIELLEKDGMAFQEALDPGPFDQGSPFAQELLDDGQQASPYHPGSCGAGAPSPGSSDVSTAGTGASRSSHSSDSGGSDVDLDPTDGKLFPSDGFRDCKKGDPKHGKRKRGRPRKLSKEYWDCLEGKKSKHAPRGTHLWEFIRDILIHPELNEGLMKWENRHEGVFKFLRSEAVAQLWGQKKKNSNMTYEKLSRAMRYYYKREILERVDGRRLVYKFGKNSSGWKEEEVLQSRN
# Summary of the method: as §1
# ETV1 = ETV1 (Homo sapiens, UniProt P50549 1-477)
# Summary of the method: as §1
# ERF = target: T3, ERF (Homo sapiens, UniProt P50548 1-548)
# T3 sequence: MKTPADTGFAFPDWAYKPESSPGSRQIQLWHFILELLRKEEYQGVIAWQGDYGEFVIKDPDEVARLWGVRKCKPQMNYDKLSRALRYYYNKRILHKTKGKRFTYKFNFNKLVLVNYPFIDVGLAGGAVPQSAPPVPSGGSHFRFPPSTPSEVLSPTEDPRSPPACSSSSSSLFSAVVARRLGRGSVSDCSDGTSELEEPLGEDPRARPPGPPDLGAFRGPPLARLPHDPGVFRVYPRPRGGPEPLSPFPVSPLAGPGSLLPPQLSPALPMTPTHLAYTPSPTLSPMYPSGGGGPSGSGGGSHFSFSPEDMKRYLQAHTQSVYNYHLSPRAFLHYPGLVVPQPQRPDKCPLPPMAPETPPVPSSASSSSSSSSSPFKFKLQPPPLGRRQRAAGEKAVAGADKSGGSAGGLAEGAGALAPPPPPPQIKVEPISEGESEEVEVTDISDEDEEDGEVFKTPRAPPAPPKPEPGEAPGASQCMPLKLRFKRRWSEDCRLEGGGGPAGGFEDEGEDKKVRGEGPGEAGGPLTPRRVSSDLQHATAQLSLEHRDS
# Summary of the method: as §1
# ETV3L = target: T4, ETV3L (Homo sapiens, UniProt Q6ZN32 1-361)
# T4 sequence: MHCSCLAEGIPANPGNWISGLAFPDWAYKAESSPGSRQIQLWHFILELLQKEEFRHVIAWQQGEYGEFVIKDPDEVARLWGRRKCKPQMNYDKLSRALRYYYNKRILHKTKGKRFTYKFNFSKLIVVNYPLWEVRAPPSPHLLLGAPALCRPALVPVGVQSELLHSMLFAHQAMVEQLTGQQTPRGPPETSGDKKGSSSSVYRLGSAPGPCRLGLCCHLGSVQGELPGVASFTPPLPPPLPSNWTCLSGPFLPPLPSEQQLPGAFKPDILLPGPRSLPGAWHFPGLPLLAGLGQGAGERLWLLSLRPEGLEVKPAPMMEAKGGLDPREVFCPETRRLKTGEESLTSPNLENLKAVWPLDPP
# Summary of the method: as §1
# ETS2 = target: T5, ETS2 (Homo sapiens, UniProt P15036 1-469)
# T5 sequence: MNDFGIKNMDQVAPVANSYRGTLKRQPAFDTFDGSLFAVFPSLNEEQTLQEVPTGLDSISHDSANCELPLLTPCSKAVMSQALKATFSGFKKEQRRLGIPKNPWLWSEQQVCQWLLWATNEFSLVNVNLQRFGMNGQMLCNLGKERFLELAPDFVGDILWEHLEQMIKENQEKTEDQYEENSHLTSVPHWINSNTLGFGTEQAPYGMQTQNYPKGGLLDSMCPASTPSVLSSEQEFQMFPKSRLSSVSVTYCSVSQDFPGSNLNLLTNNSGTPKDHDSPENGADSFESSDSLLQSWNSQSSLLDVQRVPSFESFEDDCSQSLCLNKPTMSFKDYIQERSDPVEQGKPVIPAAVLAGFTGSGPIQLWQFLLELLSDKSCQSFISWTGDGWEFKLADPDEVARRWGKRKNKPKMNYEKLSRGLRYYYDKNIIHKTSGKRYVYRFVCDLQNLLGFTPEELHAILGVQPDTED
# Summary of the method: as §1
# SPDEF = target: T6, SPDEF (Homo sapiens, UniProt O95238 1-335)
# T6 sequence: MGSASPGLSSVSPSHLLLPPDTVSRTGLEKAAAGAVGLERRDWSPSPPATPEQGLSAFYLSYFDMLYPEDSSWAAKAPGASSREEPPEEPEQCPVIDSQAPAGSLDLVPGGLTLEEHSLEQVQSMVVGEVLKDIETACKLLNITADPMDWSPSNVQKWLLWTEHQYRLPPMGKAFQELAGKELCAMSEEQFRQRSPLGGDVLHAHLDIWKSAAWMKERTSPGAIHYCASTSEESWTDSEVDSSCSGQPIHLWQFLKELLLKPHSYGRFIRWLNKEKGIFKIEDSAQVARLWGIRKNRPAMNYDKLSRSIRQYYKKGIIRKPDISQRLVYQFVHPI
# Summary of the method: as §1
# ETV7 = target: T7, ETV7 (Homo sapiens, UniProt Q9Y603 1-341)
# T7 sequence: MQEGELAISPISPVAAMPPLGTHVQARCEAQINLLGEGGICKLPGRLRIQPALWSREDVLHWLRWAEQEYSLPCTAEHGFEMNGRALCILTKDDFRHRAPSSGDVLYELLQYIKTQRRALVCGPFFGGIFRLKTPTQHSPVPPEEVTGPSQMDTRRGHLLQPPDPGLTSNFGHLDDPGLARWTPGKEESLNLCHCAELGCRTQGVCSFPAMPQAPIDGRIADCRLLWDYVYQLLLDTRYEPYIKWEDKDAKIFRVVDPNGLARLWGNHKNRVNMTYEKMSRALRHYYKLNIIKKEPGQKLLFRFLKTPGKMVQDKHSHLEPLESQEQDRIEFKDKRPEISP
# Summary of the method: as §1
# ELF5 = target: T8, ELF5 (Homo sapiens, UniProt Q9UKW6-2 1-255)
# T8 sequence: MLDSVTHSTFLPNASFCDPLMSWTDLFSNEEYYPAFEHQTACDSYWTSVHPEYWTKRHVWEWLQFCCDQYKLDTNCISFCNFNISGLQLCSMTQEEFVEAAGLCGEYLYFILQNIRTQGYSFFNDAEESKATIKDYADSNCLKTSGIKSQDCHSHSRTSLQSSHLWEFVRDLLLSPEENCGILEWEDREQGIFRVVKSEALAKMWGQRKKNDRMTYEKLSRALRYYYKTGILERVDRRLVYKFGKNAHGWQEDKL
# Summary of the method: as §1
# ETV3 = target: T9, ETV3 (Homo sapiens, UniProt P41162-2 1-143)
# T9 sequence: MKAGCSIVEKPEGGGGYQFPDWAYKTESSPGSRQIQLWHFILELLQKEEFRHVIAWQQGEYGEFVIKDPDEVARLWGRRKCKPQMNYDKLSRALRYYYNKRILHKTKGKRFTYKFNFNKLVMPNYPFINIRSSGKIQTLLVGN
# Summary of the method: as §1
# ETV6 = ETV6 (Homo sapiens, UniProt P41212 1-452)
# Summary of the method: as §1
# Sequence of ETV1 (P50549 whole entry): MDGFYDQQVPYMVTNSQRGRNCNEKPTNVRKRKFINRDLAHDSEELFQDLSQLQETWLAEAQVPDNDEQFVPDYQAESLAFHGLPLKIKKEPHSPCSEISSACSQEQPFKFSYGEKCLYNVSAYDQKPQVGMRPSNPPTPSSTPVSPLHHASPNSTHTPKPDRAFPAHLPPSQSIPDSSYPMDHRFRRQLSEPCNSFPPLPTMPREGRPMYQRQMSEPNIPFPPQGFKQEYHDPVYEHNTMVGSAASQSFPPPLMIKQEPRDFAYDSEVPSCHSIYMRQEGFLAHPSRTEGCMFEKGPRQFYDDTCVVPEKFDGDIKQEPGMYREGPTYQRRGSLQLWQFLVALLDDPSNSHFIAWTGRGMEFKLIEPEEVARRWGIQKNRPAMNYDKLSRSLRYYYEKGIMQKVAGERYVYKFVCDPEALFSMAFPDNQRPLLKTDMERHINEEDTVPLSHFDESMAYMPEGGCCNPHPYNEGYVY
# Sequence of ETV6 (P41212 whole entry): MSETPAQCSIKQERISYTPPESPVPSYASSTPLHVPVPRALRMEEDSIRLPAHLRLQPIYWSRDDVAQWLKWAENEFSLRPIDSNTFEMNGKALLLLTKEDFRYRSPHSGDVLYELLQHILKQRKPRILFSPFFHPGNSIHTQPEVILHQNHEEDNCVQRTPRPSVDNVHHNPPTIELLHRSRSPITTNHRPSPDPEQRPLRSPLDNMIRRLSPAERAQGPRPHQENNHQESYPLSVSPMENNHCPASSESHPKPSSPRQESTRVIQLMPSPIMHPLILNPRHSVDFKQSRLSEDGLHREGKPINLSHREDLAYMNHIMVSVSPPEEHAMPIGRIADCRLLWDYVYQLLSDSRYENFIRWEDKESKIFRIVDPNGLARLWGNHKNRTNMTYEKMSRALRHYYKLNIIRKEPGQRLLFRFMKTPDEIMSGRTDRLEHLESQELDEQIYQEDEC
sequence,measurement,setting,value
ACAGCC,binding signal,ETV2,"1.05 fold enrichment (6-mer frequency, TF over GST control)"
same,binding signal,ELF3,"1.24 fold enrichment (6-mer frequency, TF over GST control)"
same,binding signal,ETV1,"1.06 fold enrichment (6-mer frequency, TF over GST control)"
same,binding signal,ERF,"1.18 fold enrichment (6-mer frequency, TF over GST control)"
same,binding signal,ETV3L,"1.04 fold enrichment (6-mer frequency, TF over GST control)"
same,binding signal,ETS2,"1.03 fold enrichment (6-mer frequency, TF over GST control)"
same,binding signal,SPDEF,"1.02 fold enrichment (6-mer frequency, TF over GST control)"
same,binding signal,ETV7,"1.15 fold enrichment (6-mer frequency, TF over GST control)"
same,binding signal,ELF5,"1.03 fold enrichment (6-mer frequency, TF over GST control)"
same,binding signal,ETV3,"1.04 fold enrichment (6-mer frequency, TF over GST control)"
same,binding signal,ETV6,"1.03 fold enrichment (6-mer frequency, TF over GST control)"
